Values without a mark were called inactive. The source made the active and inactive calls.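 How the source made its calls: active means EC50 at or below 10 µM; inactive means EC50 above 10 µM.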
Assay: compound autofluorescence in calcium buffer – biochemical, fluorescence, no RTF in test wells, artefact control for cardiac thin filament activator project, dose response (AID 504697);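 further: emission near 535 nm under roughly 485 nm excitation as for IANBD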
Conditions: compound-only fluorescence in RTF assay buffer with Ca2+ (no RTF in test wells), artifact counterscreen

| SMILES | EC50 |
| --- | --- |
| COc1ccccc1/C=C/C=C1\Oc2c(ccc(O)c2CN2CCN(CCO)CC2)C1=O | 3.63 µM (active) |
| Cc1ccc(N=Nc2c(O)n(CN3CCOCC3)c3ccccc23)cc1 | > 71.5 µM |
| CCOC(=O)N1CCN(C(=S)Nc2ccccc2C)CC1 | > 71.4 µM |
| O=c1[nH][nH]c(C(F)(F)F)c1C=NCc1ccccc1Cl | > 71.4 µM |
| COc1ccc(/C=C/C(=O)NC(=S)Nc2ccc(C(=O)O)cc2)cc1 | > 71.5 µM |
| O=C(C1=C(O)C(=O)N(CCN2CCOCC2)C1c1ccc([N+](=O)[O-])cc1)c1cccs1 (stereo unspecified) | > 71.4 µM |
| CCn1nc(-c2ccccc2)c2nc3ccccc3nc21 | 10.3 µM |
| CCOC(=O)/C(=C/C=C1\Sc2cc(OCC)c(OCC)cc2N1CC)C(C)=O | 0.48 µM (active) |
| CC1=CC(=C(C#N)C#N)C=C(C)N1Cc1ccc(Cl)cc1 | > 71.5 µM |
| CCOC(=O)/C(=C/C1=CC(=C/N(C)C)/C(=O)O1)C(C)=O | 15.3 µM |
| N#Cc1ccc(S(=O)(=O)NC2CCCCNC2=O)cc1 (stereo unspecified) | > 71.4 µM |
| CCN1C(=O)/C(=C/N2CCc3ccccc32)SC1=S | 10.1 µM |
| CN1c2ccccc2C(O)=C(C(=S)Nc2ccc(F)c(Cl)c2)S1(=O)=O | > 71.5 µM |
| Nc1ccc2nc3c(=O)[nH]c(=S)[nH]c3nc2c1 | 2.93 µM (active) |
| COc1ccc(N/C=C2\C(=O)CCc3c2oc2cc(Cl)c(O)c(Cl)c32)cc1 | 7.28 µM (active) |
| COc1ccc(/C=C2\SC(=S)N(CCCC(=O)Nc3ccccc3C(=O)O)C2=O)cc1OC | 53.3 µM |
| CN(C)CCN(C)Cc1c2ccccc2c(CN(C)CCN(C)C)c2ccccc12 | > 71.5 µM |
| O=C(CSc1nnc(COc2ccccc2)o1)N1CCN(c2ccccc2)CC1 | > 71.5 µM |

| SMILES | EC50 |
| --- | --- |
| C=CCOc1ccc(Br)cc1CNCC | > 71.6 µM |
| CCSC1=N/C(=C\C=C2/Oc3ccccc3N2CC)C(=O)S1 | 11.9 µM |
| CCN1C(=O)/C(=C/C=C2/SCCN2C)SC1=S | 2.63 µM (active) |
| CCc1ccc2c(COC(=O)CNS(=O)(=O)c3ccc(NC(C)=O)cc3)cc(=O)oc2c1 | > 71.5 µM |
| C=CCn1c(C)c(/C=C/c2cc[n+](C)cc2)c2ccccc21 | 4.64 µM (active) |
| CCOC(=O)c1sc(N)c(C#N)c1COC(=O)CNC(=O)c1cc(OC)c(OC)c(OC)c1 | 49.3 µM |
| Cc1cc(C)c2nc(NC(=O)C3CCCO3)sc2c1 (stereo unspecified) | > 71.5 µM |
| COc1cc(/C=C(\C#N)c2nc3ccccc3[nH]2)cc(OC)c1O | 11.1 µM |
| O=C(COC(=O)c1ccc(O)cc1)Nc1ccc2c(c1)OCCO2 | > 71.5 µM |
| CCOC(=O)c1sc2nc(C)nc(SCC(=O)NC3CCS(=O)(=O)C3)c2c1C (stereo unspecified) | > 71.5 µM |
| Cc1ccnc2nc(C(=O)OCC(=O)NCCc3ccccc3)nn12 | > 71.5 µM |
| O=C(Cn1cnc2c(cnn2-c2ccccc2)c1=O)Nc1ccc(S(=O)(=O)N2CCOCC2)cc1 | > 71.5 µM |
| CCOc1ccc2ccccc2c1CNCCN1CCOCC1 | > 71.5 µM |
| O=C(NCc1nnc(SCC(=O)N2CCCCCC2)o1)c1ccco1 | > 71.5 µM |
| O=C(Nc1nc(-c2nc3ccccc3s2)cs1)C1COc2ccccc2O1 (stereo unspecified) | > 71.5 µM |
| COc1ccc(OC)c(/C=C2\N=C(c3ccccc3)OC2=O)c1 | 1.71 µM (active) |
| COc1ccc(NC(=O)/C(C#N)=C\c2ccc(N3CCOCC3)o2)cc1 | 3.63 µM (active) |
| Cc1ccnc(N/C=C(\C#N)c2nc(-c3cccc(Br)c3)cs2)c1 | 1.59 µM (active) |

— PubChem BioAssay AID504697 (The Scripps Research Institute Molecular Screening Center, 2011)
